Calls of active or inactive are those of the source. No rule for the calls is given here.

The source of these data is PubChem BioAssay AID2665 (Vanderbilt High Throughput Screening Facility, 2010).

For test [1], the target named is Muscarinic acetylcholine receptor M1 (Rattus norvegicus) (UniProt P08482). The test can be described thus: potentiation of ACh response at hM5 and rM1 – CHO cells, calcium, ACh EC10, single 30 µM, SAR follow-up (AID 2665).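 Also: 100% = response to a maximal acetylcholine concentration.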 As to conditions: rat M1 potentiation, CHO calcium; at 30 µM; stronger effect = higher value.
The target of test [2] is Muscarinic acetylcholine receptor M5 (Homo sapiens) (UniProt P08912). Described as above. To be noted: CHO hM5 calcium flux, ACh EC10 potentiation; at 30 µM; stronger effect = higher value. In general terms: Calcium flux is commonly read through the fluorescence of an indicator in the cells.
Sequence of Muscarinic acetylcholine receptor M5 (Homo sapiens) (P08912 whole entry, looked up): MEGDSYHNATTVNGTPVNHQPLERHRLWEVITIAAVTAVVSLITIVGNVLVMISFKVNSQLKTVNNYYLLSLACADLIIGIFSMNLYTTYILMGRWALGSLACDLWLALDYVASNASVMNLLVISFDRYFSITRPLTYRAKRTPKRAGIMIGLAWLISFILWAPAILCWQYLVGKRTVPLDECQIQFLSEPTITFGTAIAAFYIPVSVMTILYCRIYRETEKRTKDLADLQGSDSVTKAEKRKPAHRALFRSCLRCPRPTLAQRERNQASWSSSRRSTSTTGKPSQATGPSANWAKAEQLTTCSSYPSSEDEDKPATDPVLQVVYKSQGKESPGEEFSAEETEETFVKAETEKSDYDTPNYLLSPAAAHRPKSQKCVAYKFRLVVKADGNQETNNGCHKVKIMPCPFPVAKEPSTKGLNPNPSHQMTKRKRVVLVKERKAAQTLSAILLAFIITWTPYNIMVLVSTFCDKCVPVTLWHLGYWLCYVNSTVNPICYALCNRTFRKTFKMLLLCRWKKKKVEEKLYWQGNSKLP

Regarding `O=C1C(=O)N(Cc2ccc(OC(F)(F)F)cc2)c2ccc(OC(F)(F)F)cc21`, the results for the % ACh max response in test [1] and in test [2] were 13.8% and 58.9% (active), respectively.

For `O=C1C(=O)N(Cc2ccc(Br)cc2)c2ccc(Cl)cc21`, the % ACh max response in test [1] is 26.1%; in test [2], 32% (inactive).

For `Cc1ccccc1CN1C(=O)C(=O)c2cccc(Cl)c21`, the % ACh max response was 32.8% in test [1] and 32.6% (inactive) in test [2].

For the molecule `COc1ccc(CN2C(=O)C(=O)c3ccccc32)cc1`, the % ACh max response is 43.6% in test [1] and 29.2% (active) in test [2].

On to `O=C1C(=O)N(Cc2ccc(OC(F)(F)F)cc2)c2ccc(F)cc21`, for which the % ACh max response in test [1] was 59.8%; in test [2] it was 58.4% (active).

As to `O=C1C(=O)N(Cc2ccc(F)cc2F)c2c(Cl)ccc(Cl)c21`, the figures for the % ACh max response in test [1] and in test [2] were 17.2% and 19.1% (inactive), respectively.

For `COc1ccc(CN2C(=O)C(=O)c3cc(C)ccc32)cc1`, the % ACh max response was 14.1% in test [1] and 21.2% (inactive) in test [2].

On to `O=C1C(=O)N(Cc2ccccc2F)c2c(F)cccc21`, for which the values for the % ACh max response in test [1] and in test [2] were 42.7% and 42.4% (active), respectively.

In the case of `O=C1C(=O)N(Cc2ccccc2Cl)c2ccc(Cl)cc21`, the % ACh max response was 21.3% in test [1] and 44.4% (active) in test [2].

For the molecule `Cc1ccccc1CN1C(=O)C(=O)c2cc(F)ccc21`, the % ACh max response in test [1] was 37.7%; in test [2] it was 40.8% (active).

Turning to `O=C1C(=O)N(Cc2ccccc2Cl)c2ccc(F)cc21`, the % ACh max response in test [1] was 41.4%; in test [2] it was 39.9% (active).

`O=C1C(=O)N(Cc2ccc(Br)cc2F)c2ccc(Cl)cc21`: the % ACh max response is 29.9% in test [1] and 30.4% (inactive) in test [2].

As for `O=C1C(=O)N(Cc2ccc(C(F)(F)F)cc2)c2c(Cl)cccc21`, the % ACh max response in test [1] was 67%; in test [2], 70.8% (active).

On to `Cc1cccc2c1N(Cc1c(F)cccc1F)C(=O)C2=O`, for which the % ACh max response is 17.3% in test [1] and 14.4% (inactive) in test [2].

In the case of `O=C1C(=O)N(Cc2c(F)cccc2F)c2c(Cl)ccc(Cl)c21`, the % ACh max response in test [1] is 16.4%; in test [2], 12.2% (inactive).

Consider `O=C1C(=O)N(Cc2ccc(-c3ccc(Cl)c(Cl)c3)cc2)c2ccccc21`, for which the % ACh max response in test [1] was 35.3%; in test [2], 56.3% (active).

Consider `O=C1C(=O)N(Cc2ccc(F)cc2F)c2ccccc21`, for which the % ACh max response was 44.8% in test [1] and 40.4% (active) in test [2].

With `O=C1C(=O)N(Cc2ccc(F)cc2F)c2c(Cl)cccc21`, the figures for the % ACh max response in test [1] and in test [2] were 64.6% and 61.6% (active), respectively.

`COc1ccc(CN2C(=O)C(=O)c3cc(OC(F)(F)F)ccc32)cc1`: the % ACh max response in test [1] was 12.7%; in test [2] it was 60.7% (active).

On to `O=C1C(=O)N(Cc2ccc(Br)cc2F)c2ccc(F)cc21`, for which the % ACh max response in test [1] was 70.5%; in test [2], 64% (active).

As for `O=C1C(=O)N(CCc2ccc(Br)cc2)c2ccccc21`, the % ACh max response in test [1] was 52.4%; in test [2] it was 65% (active).

On to `COc1cccc(CN2C(=O)C(=O)c3ccccc32)c1`, for which the % ACh max response in test [1] is 19.4%; in test [2], 28% (inactive).

Take `O=C1C(=O)N(Cc2ccc(-c3ccc(Cl)cc3)cc2)c2ccccc21`: the figures for the % ACh max response in test [1] and in test [2] were 45.1% and 6.53% (active), respectively.

In the case of `Cc1ccc2c(c1)C(=O)C(=O)N2Cc1ccc(OC(F)(F)F)cc1`, the results for the % ACh max response in test [1] and in test [2] were 13.8% and 18.9% (inactive), respectively.

Regarding `COc1cccc(CN2C(=O)C(=O)c3cc(F)ccc32)c1`, the % ACh max response is 32.3% in test [1] and 41.6% (active) in test [2].

For the molecule `O=C1C(=O)N(Cc2ccccc2C(F)(F)F)c2ccc(Cl)cc21`, the % ACh max response in test [1] is 29.6%; in test [2], 48.4% (active).

Consider `O=C1C(=O)N(Cc2ccccc2F)c2ccc(OC(F)(F)F)cc21`, for which the % ACh max response in test [1] is 11.3%; in test [2], 51.8% (active).

With `COc1ccc(-c2ccc(CN3C(=O)C(=O)c4ccccc43)cc2)cc1`, the % ACh max response in test [1] is 20.1%; in test [2], 30.8% (inactive).

`O=C1C(=O)N(Cc2ccc(F)cc2F)c2ccc(Cl)cc21`: the % ACh max response in test [1] is 32.4%; in test [2], 44.9% (active).

As to `O=C1C(=O)N(Cc2ccc(F)cc2F)c2ccc(OC(F)(F)F)cc21`, the % ACh max response in test [1] is 25.9%; in test [2], 61.9% (active).

`O=C1C(=O)N(Cc2ccc(Br)cc2F)c2c(F)cccc21`: the % ACh max response was 39.2% in test [1] and 46.3% (active) in test [2].

Consider `O=C1C(=O)N(Cc2ccc(Br)cc2)c2c(Cl)cccc21`, for which the values for the % ACh max response in test [1] and in test [2] were 29.9% and 44.3% (active), respectively.

`O=C1C(=O)N(Cc2ccc(OC(F)(F)F)cc2)c2ccccc21`: the % ACh max response in test [1] is 54.7%; in test [2], 60.5% (active).

Regarding `O=C1C(=O)N(Cc2ccc(C(F)(F)F)cc2)c2ccc(OC(F)(F)F)cc21`, the % ACh max response in test [1] was 25.7%; in test [2], 67.2% (active).

For `O=C1C(=O)N(Cc2ccccc2Cl)c2ccc(OC(F)(F)F)cc21`, the % ACh max response was 12.3% in test [1] and 51.9% (active) in test [2].

Take `O=C1C(=O)N(Cc2ccccc2F)c2c(Cl)cccc21`: the % ACh max response in test [1] was 50.4%; in test [2] it was 49.5% (active).

`Cc1ccc2c(c1)C(=O)C(=O)N2Cc1ccccc1Cl`: the % ACh max response is 16.8% in test [1] and 24.3% (inactive) in test [2].

Turning to `O=C1C(=O)N(Cc2ccc(-c3ccccc3)cc2)c2ccc(OC(F)(F)F)cc21`, the % ACh max response in test [2] is 82.7% (active).

Turning to `O=C1C(=O)N(Cc2ccc(-c3ccsc3)cc2)c2ccc(OC(F)(F)F)cc21`, in test [2], the % ACh max response was 92.3% (active).

With `CCCOc1ccc(-c2ccc(CN3C(=O)C(=O)c4cc(OC(F)(F)F)ccc43)cc2)cc1`, the % ACh max response in test [2] is 31.8% (inactive).

As for `O=C1C(=O)N(Cc2c(F)cccc2F)c2c(F)cccc21`, the figures for the % ACh max response in test [1] and in test [2] were 33.1% and 25.1% (inactive), respectively.

With `O=C1C(=O)N(Cc2ccccc2C(F)(F)F)c2ccc(F)cc21`, the % ACh max response in test [1] was 47.8%; in test [2], 36.1% (active).

`O=C1C(=O)N(Cc2ccc(Br)cc2F)c2ccccc21`: the results for the % ACh max response in test [1] and in test [2] were 49.2% and 48.5% (active), respectively.

As to `O=C1C(=O)N(Cc2ccc(-c3ccc(Cl)nc3)cc2)c2ccc(OC(F)(F)F)cc21`, the % ACh max response in test [2] is 88.2% (active).

Consider `COc1ccc(CCN2C(=O)C(=O)c3cc(OC(F)(F)F)ccc32)cc1`, for which the % ACh max response in test [2] is 88.3% (active).

On to `CCCOc1ccc(-c2ccc(CN3C(=O)C(=O)c4ccccc43)cc2)cc1`, for which the values for the % ACh max response in test [1] and in test [2] were 24.2% and 48.6% (active), respectively.

For the molecule `COc1cccc(CN2C(=O)C(=O)c3cc(Cl)ccc32)c1`, the results for the % ACh max response in test [1] and in test [2] were 16.9% and 27.9% (inactive), respectively.

As to `Cc1ccc2c(c1)C(=O)C(=O)N2Cc1ccccc1C(F)(F)F`, the % ACh max response in test [1] is 17.8%; in test [2], 30.6% (inactive).

For the molecule `Cc1ccc2c(c1)C(=O)C(=O)N2Cc1ccc(Br)cc1F`, the results for the % ACh max response in test [1] and in test [2] were 22.3% and 27.8% (inactive), respectively.

As for `O=C1C(=O)N(Cc2ccc(-c3ccc(F)nc3)cc2)c2ccc(OC(F)(F)F)cc21`, the % ACh max response in test [2] is 78.8% (active).

For `O=C1C(=O)N(Cc2ccc(Br)cc2)c2c(F)cccc21`, the % ACh max response in test [1] was 62.7%; in test [2], 51.7% (active).

For the molecule `O=C1C(=O)N(Cc2ccccc2C(F)(F)F)c2c(Cl)ccc(Cl)c21`, the values for the % ACh max response in test [1] and in test [2] were 21.1% and 16% (inactive), respectively.

As to `O=C1C(=O)N(Cc2ccccc2Cl)c2c(F)cccc21`, the % ACh max response was 18.5% in test [1] and 20.3% (inactive) in test [2].

`Cn1cc(-c2ccc(CN3C(=O)C(=O)c4cc(OC(F)(F)F)ccc43)cc2)cn1`: the % ACh max response in test [2] was 86.8% (active).

As to `O=C1C(=O)N(CCc2ccc(Br)cc2)c2ccc(OC(F)(F)F)cc21`, in test [2], the % ACh max response is 81.1% (active).

In the case of `COc1cccc(CN2C(=O)C(=O)c3cc(OC(F)(F)F)ccc32)c1`, the % ACh max response is 28.6% in test [1] and 70.1% (active) in test [2].

Take `O=C1C(=O)N(Cc2c(F)cccc2F)c2ccc(Cl)cc21`: the values for the % ACh max response in test [1] and in test [2] were 27.3% and 31.8% (inactive), respectively.

`COc1ccc(-c2ccc(CN3C(=O)C(=O)c4cc(OC(F)(F)F)ccc43)cc2)cc1`: the % ACh max response in test [2] was 46% (active).

Consider `O=C1C(=O)N(Cc2ccc(-c3ccc(F)nc3)cc2)c2ccccc21`, for which the % ACh max response is 41% in test [1] and 46% (active) in test [2].

For the molecule `O=C1C(=O)N(Cc2ccc(Br)cc2F)c2c(Cl)ccc(Cl)c21`, the % ACh max response is 9.93% in test [1] and 12.4% (inactive) in test [2].

Regarding `O=C1C(=O)N(Cc2ccc(Br)cc2)c2ccc(OC(F)(F)F)cc21`, the % ACh max response in test [1] is 13.2%; in test [2], 47.6% (active).

With `O=C1C(=O)N(Cc2c(F)cccc2F)c2c(Cl)cccc21`, the results for the % ACh max response in test [1] and in test [2] were 38.8% and 23.6% (inactive), respectively.

As for `Cc1ccc2c(c1)C(=O)C(=O)N2Cc1ccc(Br)cc1`, the % ACh max response in test [1] was 19%; in test [2] it was 24.1% (inactive).

Regarding `O=C1C(=O)N(Cc2ccc(-c3ccc(Cl)cc3)cc2)c2ccc(OC(F)(F)F)cc21`, in test [2], the % ACh max response is 45.5% (active).

As to `COc1cccc(CN2C(=O)C(=O)c3cccc(F)c32)c1`, the figures for the % ACh max response in test [1] and in test [2] were 51.1% and 52% (active), respectively.

Turning to `Cc1ccccc1CN1C(=O)C(=O)c2ccccc21`, the % ACh max response in test [1] is 43.2%; in test [2], 36.3% (active).

In the case of `COc1ccc(CN2C(=O)C(=O)c3cccc(Cl)c32)cc1`, the % ACh max response in test [1] was 49.4%; in test [2], 30.3% (active).

With `O=C1C(=O)N(Cc2ccc(-c3ccc(Cl)c(Cl)c3)cc2)c2ccc(OC(F)(F)F)cc21`, the % ACh max response in test [2] was 73.5% (active).

Turning to `O=C1C(=O)N(Cc2ccccc2C(F)(F)F)c2c(Cl)cccc21`, the % ACh max response is 31.1% in test [1] and 14% (inactive) in test [2].

For `Cc1ccccc1CN1C(=O)C(=O)c2cc(OC(F)(F)F)ccc21`, the results for the % ACh max response in test [1] and in test [2] were 26.2% and 60% (active), respectively.

Consider `O=C1C(=O)N(Cc2ccccc2Cl)c2c(Cl)ccc(Cl)c21`, for which the results for the % ACh max response in test [1] and in test [2] were 13.1% and 18.9% (inactive), respectively.

`O=C1C(=O)N(Cc2c(F)cccc2F)c2ccccc21`: the % ACh max response was 36.6% in test [1] and 17.4% (inactive) in test [2].

In the case of `COc1ccccc1-c1ccc(CN2C(=O)C(=O)c3cc(OC(F)(F)F)ccc32)cc1`, the % ACh max response in test [2] is 72.6% (active).

Consider `O=C1C(=O)N(Cc2ccc(-c3cc(F)ccc3F)cc2)c2ccc(OC(F)(F)F)cc21`, for which, in test [2], the % ACh max response was 80.9% (active).
